From publication PMC5540273 (PLoS ONE, 2017)

Key:
Conditions in all cases: concentration: 1 μM, replicates: in singlicate; n = 1
AAK1 = test system: AAK1
ABL1-nonphosphorylated = test system: ABL1-nonphosphorylated
ABL1-phosphorylated = test system: ABL1-phosphorylated
ABL2 = test system: ABL2
ACVR1B = test system: ACVR1B
ACVR1 = test system: ACVR1
ACVR2A = test system: ACVR2A
ACVR2B = test system: ACVR2B
ACVRL1 = test system: ACVRL1
ADCK3 = test system: T1, ADCK3
T1 construct: gene CABC1

ADCK4 = test system: ADCK4
AKT1 = test system: AKT1
AKT2 = test system: AKT2
AKT3 = test system: AKT3
ALK = test system: ALK
AMPK-alpha1 = test system: T2, AMPK-alpha1
T2 construct: gene PRKAA1

AMPK-alpha2 = test system: T3, AMPK-alpha2
T3 construct: gene PRKAA2

ANKK1 = test system: ANKK1
ARK5 = test system: T4, ARK5
T4 construct: gene NUAK1

ASK1 = test system: T5, ASK1
T5 construct: gene MAP3K5
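Also: KINOMEscan kinase panel screen.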

Row | Structure (SMILES) | %Inh (AAK1) | %Inh (ABL1-nonphosphorylated) | %Inh (ABL1-phosphorylated) | %Inh (ABL2) | %Inh (ACVR1B) | %Inh (ACVR1) | %Inh (ACVR2A) | %Inh (ACVR2B) | %Inh (ACVRL1) | %Inh (ADCK3) | %Inh (ADCK4) | %Inh (AKT1) | %Inh (AKT2) | %Inh (AKT3) | %Inh (ALK) | %Inh (AMPK-alpha1) | %Inh (AMPK-alpha2) | %Inh (ANKK1) | %Inh (ARK5) | %Inh (ASK1)
1 | COc1ccc(C)c(Nc2ccnc(Nc3ccc(-c4cnc[nH]4)cc3)n2)c1.Cl [GW784041] | 29% | 95.4% | 97.1% | 92.8% | 74% | 99% | 93.5% | 93.3% | 91.7% | 40% | 53% | 14% | 0% | 8% | 0% | 30% | 0% | 0% | 99.3% | 0%
2 | CCNC(=O)/C=C/c1n[nH]c2cc(Sc3ccccc3C(=O)NC)ccc12 | 29% | 98.5% | 89% | 24% | 24% | 12% | 20% | 15% | 0% | 4% | 0% | 6% | 18% | 3% | 2% | 7% | 14% | 5% | 10% | 0%
3 | Cc1nn2c(=O)cc(N3CCO[C@H](C)C3)nc2n1Cc1cccc(Cl)c1Cl [GSK2373693] | 1% | 0% | 0% | 14% | 22% | 0% | 14% | 0% | 0% | 15% | 2% | 0% | 7% | 4% | 22% | 0% | 11% | 0% | 0% | 8%
4 | CC(C)c1nc(-c2cccc(NS(=O)(=O)c3c(F)cccc3F)c2)c(-c2ccnc(Nc3ccc(N4CCOCC4)nc3)n2)s1.Cl [GSK1723980] | 7% | 99.7% | 95.6% | 99.4% | 89% | 95.9% | 0% | 81% | 83% | 100% | 100% | 0% | 11% | 0% | 19% | 74% | 91.4% | 5% | 1% | 0%
5 | CS(=O)(=O)c1cccc(CNc2nc(Nc3ccc4c(c3)CCC(=O)N4)ncc2C(F)(F)F)c1 | 21% | 54% | 16% | 0% | 0% | 0% | 0% | 0% | 0% | 0% | 4% | 0% | 0% | 0% | 0% | 7% | 0% | 3% | 86% | 0%
6 | COc1cccc(NC(=O)NCCNc2ccnc(Nc3ccc(F)cc3)n2)c1 [GSK1379879] | 0% | 0% | 0% | 6% | 0% | 0% | 0% | 0% | 0% | 14% | 41% | 0% | 0% | 0% | 36% | 0% | 0% | 14% | 16% | 20%
7 | Cn1cc(-c2ccc3c(c2)CCN3C(=O)Cc2cc(F)cc(C(F)(F)F)c2)c2c(N)ncnc21 [GSK2635225] | 10% | 78% | 15% | 40% | 0% | 0% | 0% | 12% | 0% | 17% | 10% | 0% | 0% | 0% | 0% | 3% | 21% | 25% | 15% | 0%
8 | COc1cc(Nc2ccnc3cc(-c4ccncc4)ccc23)cc(OC)c1OC.Cl [GW494610] | 0% | 97.9% | 99.4% | 93% | 86% | 99.5% | 0% | 54% | 88% | 98.6% | 14% | 0% | 10% | 0% | 29% | 5% | 32% | 0% | 12% | 0%
9 | Cc1cc(-c2ccnc(Nc3cccc(C#N)c3)n2)cc(C)c1O [GSK1440913] | 79% | 25% | 1% | 37% | 0% | 96.5% | 8% | 88% | 17% | 35% | 72% | 0% | 0% | 0% | 7% | 17% | 32% | 9% | 23% | 0%
10 | CCn1cnc2c(NCc3ccccc3)ncnc21 [SKF-96418] | 0% | 21% | 9% | 0% | 0% | 0% | 0% | 0% | 0% | 0% | 0% | 0% | 0% | 0% | 0% | 3% | 0% | 0% | 0% | 0%
